# Columns and labels:
# Assay in all cases: DAPPL (digital affinity profiling via proximity ligation, sequencing); 10 mM Tris-HCl pH 7.5, 50 mM NaCl, 1 mM DTT, 4% glycerol, room temperature, 30 min; GST-TFs on glutathione beads, 16-mer random dsDNA library, 0.1% formaldehyde crosslink after washing; high values mean tight binding
# [1] = molecular target: T1, FEV (Homo sapiens, UniProt Q99581 1-238); conditions: protein: recombinant; tags: N-terminal GST; dsDNA, one strand shown
# T1 sequence: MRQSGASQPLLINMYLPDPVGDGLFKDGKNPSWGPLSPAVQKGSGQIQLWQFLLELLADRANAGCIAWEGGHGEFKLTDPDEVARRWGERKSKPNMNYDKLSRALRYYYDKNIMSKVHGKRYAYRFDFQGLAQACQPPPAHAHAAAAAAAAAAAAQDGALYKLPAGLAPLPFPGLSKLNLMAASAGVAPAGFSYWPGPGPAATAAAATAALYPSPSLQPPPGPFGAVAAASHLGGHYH
# Outline: (§1)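 Binding signal is each hexamer's read frequency for a factor divided by its frequency in the tag-only sample. The factors were GST-fused human transcription factors from yeast, captured on glutathione beads, DNA-barcoded and pooled with that sample. Pools were incubated with 200 nmole of a random double-stranded 16-mer DNA library in Tris/NaCl/DTT/glycerol buffer at room temperature for 30 min, then washed, crosslinked with 0.1% formaldehyde, proximity-ligated with BsaI/T4 ligase (1 h, 37 °C), PCR-amplified and sequenced on an Illumina NextSeq500.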
# [2] = molecular target: ETV5 (Homo sapiens, UniProt P41161 1-510); conditions: protein: recombinant; tags: N-terminal GST; dsDNA, one strand shown
# ETV5, sequence (P41161 whole entry): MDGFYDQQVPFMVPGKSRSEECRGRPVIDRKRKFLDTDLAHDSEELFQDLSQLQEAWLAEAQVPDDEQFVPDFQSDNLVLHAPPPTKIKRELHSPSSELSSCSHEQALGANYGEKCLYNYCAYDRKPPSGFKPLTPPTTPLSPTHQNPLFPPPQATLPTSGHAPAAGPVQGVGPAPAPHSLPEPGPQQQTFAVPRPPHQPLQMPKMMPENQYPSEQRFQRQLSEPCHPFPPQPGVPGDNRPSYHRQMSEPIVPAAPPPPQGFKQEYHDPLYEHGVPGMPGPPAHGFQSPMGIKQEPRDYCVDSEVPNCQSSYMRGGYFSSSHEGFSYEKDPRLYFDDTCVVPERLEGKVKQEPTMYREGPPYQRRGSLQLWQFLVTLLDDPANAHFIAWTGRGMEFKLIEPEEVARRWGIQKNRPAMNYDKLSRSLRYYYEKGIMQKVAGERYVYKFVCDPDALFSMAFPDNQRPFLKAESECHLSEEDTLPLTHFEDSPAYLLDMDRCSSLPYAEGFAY
# Outline: as §1
# [3] = molecular target: HSF1 (Homo sapiens, UniProt Q00613 1-529); conditions: protein: recombinant; tags: N-terminal GST; chain copies: 3; dsDNA, one strand shown
# HSF1, sequence (Q00613 whole entry): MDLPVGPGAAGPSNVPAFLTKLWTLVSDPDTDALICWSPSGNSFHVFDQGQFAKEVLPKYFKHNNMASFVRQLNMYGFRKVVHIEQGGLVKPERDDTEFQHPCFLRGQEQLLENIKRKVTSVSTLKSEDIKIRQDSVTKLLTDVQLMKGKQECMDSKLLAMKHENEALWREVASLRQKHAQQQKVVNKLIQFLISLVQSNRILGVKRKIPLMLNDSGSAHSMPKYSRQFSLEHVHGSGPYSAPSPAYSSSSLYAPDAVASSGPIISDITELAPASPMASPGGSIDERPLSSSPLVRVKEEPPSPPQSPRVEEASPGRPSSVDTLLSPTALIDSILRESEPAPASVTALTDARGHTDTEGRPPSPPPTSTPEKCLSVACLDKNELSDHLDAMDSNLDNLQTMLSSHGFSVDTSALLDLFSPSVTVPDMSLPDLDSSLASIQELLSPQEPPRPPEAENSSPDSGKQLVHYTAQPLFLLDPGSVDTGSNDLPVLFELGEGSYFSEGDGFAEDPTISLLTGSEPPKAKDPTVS
# Outline: as §1
# [4] = molecular target: T2, SPIC (Homo sapiens, UniProt Q8N5J4 1-248); conditions: protein: recombinant; tags: N-terminal GST; dsDNA, one strand shown
# T2 sequence: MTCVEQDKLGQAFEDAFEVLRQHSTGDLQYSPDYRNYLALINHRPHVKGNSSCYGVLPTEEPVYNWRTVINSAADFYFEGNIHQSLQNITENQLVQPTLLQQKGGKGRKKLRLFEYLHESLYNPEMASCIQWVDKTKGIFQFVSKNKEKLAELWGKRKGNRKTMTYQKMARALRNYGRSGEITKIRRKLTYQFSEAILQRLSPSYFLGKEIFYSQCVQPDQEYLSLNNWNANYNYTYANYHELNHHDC
# Outline: as §1
# [5] = molecular target: ELF4 (Homo sapiens, UniProt Q99607 1-663); conditions: protein: recombinant; tags: N-terminal GST; dsDNA, one strand shown
# ELF4, sequence (Q99607 whole entry): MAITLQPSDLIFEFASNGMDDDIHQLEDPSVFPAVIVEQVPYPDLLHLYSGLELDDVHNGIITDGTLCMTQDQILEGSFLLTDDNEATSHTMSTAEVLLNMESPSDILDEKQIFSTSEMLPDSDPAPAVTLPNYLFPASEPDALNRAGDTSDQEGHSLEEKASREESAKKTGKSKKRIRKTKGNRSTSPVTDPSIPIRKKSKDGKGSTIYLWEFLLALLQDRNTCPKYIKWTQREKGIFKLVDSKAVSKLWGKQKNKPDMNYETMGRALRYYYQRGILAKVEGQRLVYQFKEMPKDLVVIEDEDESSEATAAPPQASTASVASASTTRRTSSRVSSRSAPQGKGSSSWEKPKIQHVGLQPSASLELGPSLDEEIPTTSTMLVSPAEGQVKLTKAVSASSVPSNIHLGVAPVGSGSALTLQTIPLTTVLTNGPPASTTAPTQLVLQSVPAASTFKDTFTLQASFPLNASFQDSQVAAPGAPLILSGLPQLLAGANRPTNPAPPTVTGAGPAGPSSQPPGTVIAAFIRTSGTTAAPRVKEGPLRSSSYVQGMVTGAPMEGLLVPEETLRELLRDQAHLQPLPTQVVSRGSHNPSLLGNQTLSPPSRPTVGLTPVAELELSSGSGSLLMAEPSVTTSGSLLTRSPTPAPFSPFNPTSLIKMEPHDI
# Outline: as §1
# [6] = molecular target: T3, ELK4 (Homo sapiens, UniProt P28324-2 1-405); conditions: protein: recombinant; tags: N-terminal GST; dsDNA, one strand shown
# T3 sequence: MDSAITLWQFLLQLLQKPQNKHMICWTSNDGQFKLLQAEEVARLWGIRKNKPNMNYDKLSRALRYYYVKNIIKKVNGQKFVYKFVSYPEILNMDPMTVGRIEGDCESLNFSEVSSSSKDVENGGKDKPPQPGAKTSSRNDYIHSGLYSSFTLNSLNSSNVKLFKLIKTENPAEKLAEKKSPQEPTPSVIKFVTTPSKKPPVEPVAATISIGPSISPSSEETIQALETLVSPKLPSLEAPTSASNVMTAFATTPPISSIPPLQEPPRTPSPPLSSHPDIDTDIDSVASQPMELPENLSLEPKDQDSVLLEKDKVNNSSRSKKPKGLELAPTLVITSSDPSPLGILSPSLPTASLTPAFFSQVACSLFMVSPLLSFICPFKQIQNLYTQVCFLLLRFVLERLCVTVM
# Outline: as §1
# [7] = molecular target: T4, ETV2 (Homo sapiens, UniProt O00321 1-342); conditions: protein: recombinant; tags: N-terminal GST; dsDNA, one strand shown
# T4 sequence: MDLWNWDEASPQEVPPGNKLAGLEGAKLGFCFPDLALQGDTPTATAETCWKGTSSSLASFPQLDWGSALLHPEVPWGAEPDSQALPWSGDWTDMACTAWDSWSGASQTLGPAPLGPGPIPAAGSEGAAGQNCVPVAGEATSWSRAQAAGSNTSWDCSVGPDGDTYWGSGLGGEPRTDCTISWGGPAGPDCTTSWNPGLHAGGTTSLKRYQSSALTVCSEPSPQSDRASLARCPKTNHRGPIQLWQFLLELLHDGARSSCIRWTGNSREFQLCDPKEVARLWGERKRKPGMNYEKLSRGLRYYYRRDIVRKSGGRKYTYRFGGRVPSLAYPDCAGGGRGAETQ
# Outline: as §1
# [8] = molecular target: T5, ELF3 (Homo sapiens, UniProt P78545 1-371); conditions: protein: recombinant; tags: N-terminal GST; dsDNA, one strand shown
# T5 sequence: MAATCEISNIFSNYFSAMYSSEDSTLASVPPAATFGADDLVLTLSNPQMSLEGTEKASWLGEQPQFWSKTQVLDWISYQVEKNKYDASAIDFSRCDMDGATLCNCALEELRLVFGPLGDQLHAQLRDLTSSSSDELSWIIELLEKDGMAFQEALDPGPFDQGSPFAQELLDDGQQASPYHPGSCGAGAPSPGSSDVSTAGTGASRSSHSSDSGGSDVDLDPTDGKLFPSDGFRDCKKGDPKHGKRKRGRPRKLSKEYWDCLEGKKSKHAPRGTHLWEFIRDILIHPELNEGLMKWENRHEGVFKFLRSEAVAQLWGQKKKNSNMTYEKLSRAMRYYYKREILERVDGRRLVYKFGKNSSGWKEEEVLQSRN
# Outline: as §1
# [9] = molecular target: CRX (Homo sapiens, UniProt O43186 1-299); conditions: protein: recombinant; tags: N-terminal GST; dsDNA, one strand shown
# CRX, sequence (O43186 whole entry): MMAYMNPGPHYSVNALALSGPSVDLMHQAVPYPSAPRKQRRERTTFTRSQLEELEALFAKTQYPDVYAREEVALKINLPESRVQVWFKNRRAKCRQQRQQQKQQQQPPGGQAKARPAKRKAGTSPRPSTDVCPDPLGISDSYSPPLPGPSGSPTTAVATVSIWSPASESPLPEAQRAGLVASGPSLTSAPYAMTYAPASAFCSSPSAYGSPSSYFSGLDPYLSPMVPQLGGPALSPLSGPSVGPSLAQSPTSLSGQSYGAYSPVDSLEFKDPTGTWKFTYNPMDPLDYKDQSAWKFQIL
# Outline: as §1
sequence,measurement,setting,value
TCTCAT,binding signal,[1],"1.27 fold enrichment (6-mer frequency, TF over GST control)"
same,binding signal,[2],"1.39 fold enrichment (6-mer frequency, TF over GST control)"
same,binding signal,[3],"1.29 fold enrichment (6-mer frequency, TF over GST control)"
same,binding signal,[4],"1.46 fold enrichment (6-mer frequency, TF over GST control)"
same,binding signal,[5],"1.25 fold enrichment (6-mer frequency, TF over GST control)"
same,binding signal,[6],"1.37 fold enrichment (6-mer frequency, TF over GST control)"
same,binding signal,[7],"1.46 fold enrichment (6-mer frequency, TF over GST control)"
same,binding signal,[8],"1.32 fold enrichment (6-mer frequency, TF over GST control)"
same,binding signal,[9],"1.36 fold enrichment (6-mer frequency, TF over GST control)"

# — paper PMC7862700, “An all-to-all approach to the identification of sequence-specific readers for epigenetic DNA modifications on cytosine”
